Test [1] deals with T1, Aspartate--tRNA(Asp/Asn) ligase (Mycobacterium tuberculosis (strain ATCC 25618 / H37Rv)) (UniProt P9WFW3).
T1 sequence (whole entry): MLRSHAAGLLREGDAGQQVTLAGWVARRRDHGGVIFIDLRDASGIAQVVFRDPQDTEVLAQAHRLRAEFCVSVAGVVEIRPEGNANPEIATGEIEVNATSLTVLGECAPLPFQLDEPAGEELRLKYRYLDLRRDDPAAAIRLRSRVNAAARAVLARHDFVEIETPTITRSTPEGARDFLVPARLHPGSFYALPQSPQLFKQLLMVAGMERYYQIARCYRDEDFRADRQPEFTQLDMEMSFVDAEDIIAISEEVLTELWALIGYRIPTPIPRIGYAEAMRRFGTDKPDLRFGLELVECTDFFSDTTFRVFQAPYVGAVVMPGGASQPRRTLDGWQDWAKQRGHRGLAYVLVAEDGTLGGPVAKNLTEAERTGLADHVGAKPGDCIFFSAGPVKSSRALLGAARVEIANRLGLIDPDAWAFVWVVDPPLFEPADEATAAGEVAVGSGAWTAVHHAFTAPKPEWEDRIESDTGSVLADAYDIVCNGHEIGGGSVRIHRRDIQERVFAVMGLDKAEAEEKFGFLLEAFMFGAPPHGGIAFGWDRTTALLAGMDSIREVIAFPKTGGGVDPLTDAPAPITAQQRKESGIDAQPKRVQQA
Put plainly: Assay for Asp RNA synthetase-1 from Mycobacterium tuberculosis. It is filed as functional. Details: scale not given: direction of the effect not stated beside the values. The following applies: 30 µM.

For test [2], the target named is Shiga toxin 2 (Escherichia coli O157:H7) (UniProt P09385+P09386). Put plainly: E. coli 0.157:H7 Shiga Toxin SOP - stx2 screening assay. It is filed as functional. Details: scale not given: direction of the effect not stated beside the values. The following applies: 30 µM.

Regarding `Cc1cnn(C2CN(CC(=O)NCCc3ccccc3)C2)c1`, the Percent Effect in test [1] was -1.74%; in test [2], 32.1%.

In the case of `CC(C)c1ncc2c(n1)CN(Cc1nc(-c3ccoc3)no1)CC2`, the Percent Effect in test [1] is 3.7%; in test [2] it was -1.63%.

As to `CC(C)c1nc2c(n1C)CCN(CC(=O)Nc1nccs1)C2`, the results for the Percent Effect in test [1] and in test [2] were -1.5% and 26%, respectively.

Take `O=C(C1CCOCC1)N1CCC2(CC1)CC(Oc1ccccc1)CO2` (stereo unspecified): the Percent Effect was -1.89% in test [1] and 25.7% in test [2].

Regarding `COCc1nn(C(C)C)c2c1CCN(Cc1ccc(C)s1)C2`, the values for the Percent Effect in test [1] and in test [2] were -3.6% and -26.4%, respectively.

In the case of `NC(=O)CSCCC(=O)N1CCCC1c1ccsc1` (stereo unspecified), the figures for the Percent Effect in test [1] and in test [2] were -7.94% and 6.46%, respectively.

Consider `CN(C)CCOCC1CN(Cc2ccsc2)Cc2ccnn2C1` (stereo unspecified), for which the Percent Effect in test [1] is -0.625%; in test [2], 3.55%.

For `Cc1cnc(C(=O)N(CCN(C)C)Cc2ccc(Cl)cc2)cn1`, the Percent Effect is -1.59% in test [1] and 5.25% in test [2].

`Cc1ccc(S(=O)(=O)NC(=O)c2cccc3c2OCCO3)c(C)c1`: the Percent Effect in test [1] was -3.08%; in test [2], -9.09%.

Regarding `COC1CCN(C(=O)CCc2c(C)nc3ccnn3c2C)CC1`, the Percent Effect is -6.77% in test [1] and 21% in test [2].

For the compound `CCn1cnnc1C1CCN(C(=O)C(OC)c2ccccc2)CC1` (stereo unspecified), the Percent Effect is -2.71% in test [1] and 9.67% in test [2].

With `COc1ccc(CCNC(=O)NC2CCCC2)cc1OC`, the Percent Effect in test [1] is 2.58%; in test [2], -10.6%.

As to `COc1cc2nc3n(c(=O)c2cc1OC)CCN(C(C)=O)CC3`, the Percent Effect in test [1] is -0.551%; in test [2], 17%.

Consider `Cc1ncc(CN(C)CC2CCCN2c2cccnn2)s1` (stereo unspecified), for which the results for the Percent Effect in test [1] and in test [2] were 3.27% and 9.48%, respectively.

Take `COc1ncccc1C(=O)N1CC[C@H]2C[C@@H](C)O[C@@H]2C1`: the Percent Effect in test [1] is -1.34%; in test [2], -45%.

With `Cc1cccc(CC(=O)NCCCOC(C)C)c1`, the Percent Effect in test [1] was -4.16%; in test [2], -10.2%.

Take `CS(=O)(=O)c1cccc(C(N)c2ccc(F)c(F)c2)c1` (stereo unspecified): the Percent Effect is -1.19% in test [1] and -2.5% in test [2].

Turning to `COc1cccc(C)c1C(=O)N1C[C@@H](CN(C)C)[C@@H](CO)C1`, the Percent Effect in test [1] was 0.951%; in test [2] it was -14.7%.
